# Inconclusive results are not listed. The source made the active and inactive calls. Calls come from the whole dose curve; as a rule, active = well fitted inhibition curve with a large enough effect in the repeat runs; inconclusive = weak or mixed curves; inactive = no such curve, though single readings can be large or run the other way.
# Target: Cytochrome P450 2C9 (Homo sapiens) (UniProt P11712)
# Experiment: Cytochrome P450 family 2 subfamily C member 9 (CYP2C9) small molecule antagonists: luciferase biochemical (cell-free) qHTS assay (AID 1645842); note: nearly all actives have a fitted effect of over 55% in size
# Conditions: P450-Glo CYP2C9 enzyme assay, luciferin luminescence; series mostly up to 57.4 µM
# Summary of the method: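 P450-Glo CYP2C9 system: proluciferin substrate with enzyme in mix containing 0.4% BSA, 10 min at room temperature, then NADPH regeneration solution added and incubated 1 h at 37C. Detection reagent stopped reaction; luminescence read after 20 min as RLU.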
# Potency is the fitted concentration of half-maximal effect.
# Chain of Cytochrome P450 2C9 (Homo sapiens) (P11712 whole entry, looked up): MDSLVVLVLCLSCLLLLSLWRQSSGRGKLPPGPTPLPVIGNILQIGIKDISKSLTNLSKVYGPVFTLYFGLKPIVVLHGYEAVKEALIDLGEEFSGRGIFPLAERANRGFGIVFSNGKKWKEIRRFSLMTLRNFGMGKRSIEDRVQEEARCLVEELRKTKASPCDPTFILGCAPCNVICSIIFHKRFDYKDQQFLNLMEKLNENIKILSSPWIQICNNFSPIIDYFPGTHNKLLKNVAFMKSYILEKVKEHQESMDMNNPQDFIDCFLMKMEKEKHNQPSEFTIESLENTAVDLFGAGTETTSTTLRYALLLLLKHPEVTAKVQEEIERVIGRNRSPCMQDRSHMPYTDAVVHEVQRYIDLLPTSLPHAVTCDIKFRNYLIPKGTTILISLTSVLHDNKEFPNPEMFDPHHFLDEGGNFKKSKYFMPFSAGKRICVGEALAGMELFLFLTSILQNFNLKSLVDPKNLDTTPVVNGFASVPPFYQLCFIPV
row,SMILES,Potency
1,CC1=C(C(=O)Nc2cc(Cl)ccc2Cl)C(c2ccco2)C2=C(CCCC2=O)N1 (centres undefined),1.07 µM (active)
2,Cc1cnn(-c2ccccc2)c1NC(=O)COCc1ccccc1,10.7 µM (active)
3,Cc1cc(-c2nc(-c3ccc(OC(F)(F)F)cc3)no2)nn1Cc1ccnc(N2CCN(C3CC3)CC2)c1,6.01 µM (active)
4,COc1cc(C(=O)NCC2(N(C)C)CCCC2)cc(OC)c1OCc1ccccc1,inactive
5,C[C@@H](O[C@H]1OCCN(Cc2nn(P(=O)(O)O)c(=O)[nH]2)[C@H]1c1ccc(F)cc1)c1cc(C(F)(F)F)cc(C(F)(F)F)c1,13.1 µM (active)
6,CC(C)c1cccc(C(C)C)c1NC(=O)Nc1ccc(Sc2ccc([N+](=O)[O-])cc2)cc1,inactive
7,O=C(Nc1ccc(N(Cc2ccsc2)C(=O)Cn2nnc3ccccc32)cc1)C1CC1,1.51 µM (active)
8,Cc1nc(N2CCN(C(=O)c3ccco3)CC2)c2c3c(sc2n1)CCCC3,4.77 µM (active)
9,O=C1COc2nccc(-c3ccccc3F)c2CN1Cc1cc(C(F)(F)F)cc(C(F)(F)F)c1,21.3 µM (active)
10,COc1ccc(C#Cc2ccc(C(=O)N3CCC[C@@H](CO)C3)cc2)cc1,21.3 µM (active)
11,CCOC(=O)C1=Cc2ccc(C(F)(F)C(F)(F)F)cc2N=C(N)C1,12 µM (active)
12,COc1ccc([C@H](Cc2ccncc2)c2ccccc2)cc1OC1CCCC1,0.425 µM (active)
13,CCCCCCCCCC(=O)O,inactive
14,O=S(=O)(c1ccc(Cl)cc1)N1CCN(c2ccnc3cc(Cl)ccc23)CC1,2.39 µM (active)
15,COc1ccc(-c2cc3onc(-c4ccncc4)c3c(=O)n2C)cc1,0.952 µM (active)
16,O=C(CSc1nc2ccccc2c(=O)n1-c1ccccc1)Nc1ccc2c(c1)CCC2,2.68 µM (active)
17,O=C(O)c1ccc(S(=O)(=O)N(Cc2ccc(OC(F)(F)F)cc2)c2ncc(C(F)(F)F)cc2Cl)cc1,23.9 µM (active)
18,O=C(COc1ccc(C(=O)c2ccccc2)cc1)NC1CCN(Cc2ccccc2)CC1,4.77 µM (active)
19,Cc1cccc(-c2[nH]ncc2-c2ccnc3ccccc23)n1,9.52 µM (active)
20,Cc1cc(C(=O)Cn2cc(C#N)ccc2=O)c(C)n1Cc1ccccc1,16.9 µM (active)

row,SMILES,Potency
1,CC#C[C@@H](CC(=O)O)c1ccc(OCc2ccc(CN3CCC4(C=Cc5ccccc54)CC3)s2)cc1,23.9 µM (active)
2,Cc1cn2c(n1)Cc1ccc(Cl)cc1C(c1ccc(N)cc1)=N2,12 µM (active)
3,C=C1CCN([C@H](C)[C@](O)(Cn2cncn2)c2ccc(F)cc2F)CC1,0.477 µM (active)
4,COCCN(C(=O)c1cc(OC)c(OC)c(OC)c1)c1nc(-c2ccccc2)cs1,4.77 µM (active)
5,CC[C@H](C(=O)Nc1ccccc1N1CCCC1)c1ccccc1,7.56 µM (active)
6,Clc1cccc(COc2cncc(N3CCNCC3)n2)c1,inactive
7,COc1ccc(S(=O)(=O)N2CCC[C@H]2C(=O)Nc2cc(C)cc(C)c2)cc1,0.674 µM (active)
8,CCC(=O)O,inactive
9,O=C(Nc1ccccc1)N1CCN(c2nc(-c3ccccc3)ns2)CC1,5.35 µM (active)
10,CN1CCN(C2=Nc3ccccc3Nc3ccc(Cl)cc32)CC1,13.5 µM (active)
11,CC(C)(C)OC(=O)c1ncn2c1C(C)(C)Nc1ccccc1-2,10.7 µM (active)
12,CCNc1nc(Nc2cc(F)c(C(=O)N3CCOCC3)cc2OC)ncc1C(F)(F)F,1.9 µM (active)
13,Cc1nc2cc(C(=O)NCc3ccccn3)nn2c(C)c1Cc1cccc(Cl)c1,1.2 µM (active)
14,CCOc1cccc(NC(=O)c2ccc(N3CCCC3)c(C(F)(F)F)c2)c1,inactive
15,O=C(OC1CN2CCC1CC2)N1CCc2ccccc2C1c1ccccc1 (centres undefined),inactive
16,Cc1noc(-c2ccc(-c3ccc(CC(=O)O)cc3)cc2)c1NC(=O)O[C@H](C)c1ccccc1Cl,3.01 µM (active)
17,COc1cc(C(=O)NC(=S)Nc2cccc(NC(=O)c3ccccc3)c2)cc(OC)c1OC,3.79 µM (active)
18,CCCOc1ccc(S(=O)(=O)N2CCN(CCO)CC2)cc1-c1nc2c(CCC)cn(CC)c2c(=O)[nH]1,5.35 µM (active)
19,COc1c(F)cccc1C(=O)N1C[C@@H](C)CC[C@H]1CNc1ccc(Br)cn1,5.35 µM (active)
